The source of these data is PubChem BioAssay (NCATS).

SMILES strings stand for the structures. Results filed as inconclusive are left out. Unmarked numbers belong to inactive results. Calls follow the shape of the dose curve; as a rule, active = well fitted activation curve with a large enough effect; inconclusive = small, poorly fitted or top-dose-only effect; inactive = flat fitted curve, though single readings scatter.

The nature of this test: Cellular Toxicity (caspase-3) Jurkat (AID 655).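 Also: cells exposed to compound for 16 h at 37 °C before reading.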 The following applies: Jurkat caspase-3 activation, luminescence; caspase-3 activation: at 92.2 µM (top of the series), DMSO = 0%, tamoxifen = 100%. The text has this:
NIH Chemical Genomics Center [NCGC]
NIH Molecular Libraries Screening Centers Network [MLSCN]
National Institutes of Environmental Health Sciences [NIEHS]
National Toxicology Program [NTP]
We have developed a 1536-well cell-based assay for quantitative high throughput screening (qHTS) against a number of cell lines to determine in vitro caspase 3/7 of small molecules. This particular assay uses the Jurkat cell line which is derived from human T cell leukemia.
NCGC Assay Protocol Summary:
The Caspase-Glo 3/7 assay (Promega) is a homogeneous method to measure caspase-3 and caspase-7 activities in cultured cells. The quantitation of caspase 3/7 activity is based on the cleavage of a peptide-aminoluciferin substrate. After caspase cleaves the substrate the free aminoluciferin is liberated and serves as the substrate of luciferase, which generates the light. The luminescent signal is proportional to amount of caspase 3/7 activity present.
Using the Caspase-Glo 3/7 assay, the amount of caspase 3/7 activity was measured in the Jurkat cell line with complete culture medium following compound treatment for 16 hours. The assay was performed in opaque white 1536-well plates. In the screen, tamoxifen and doxorubicin were used as positive controls. Library compounds were measured for their ability to cause the activation of caspase 3/7 in the cell line, as reflected by an increase in luminescence signal, in a concentration-dependent manner. Data were normalized to the controls for basal activity (DMSO only) and 100% stimulation (100 uM tamoxifen). AC50 values were determined from concentration-response data modeled with the standard Hill equation.
qHTS protocol for caspase 3/7 assay in Jurkat cells
[Step] [Parameter] [Value] [Description]
1. Reagent; 5 uL; 5000 Jurkat cells/well
3. Controls; 23 nL; Tamoxifen 0.23 uM to 100 uM & Doxorubicin 7.0 pM to 100 uM
4. Time; 16 hr; 37 °C incubation
5. Reagent; 5 uL; Caspase-Glo 3/7 reagent
6. Time; 20 min; Room Temperature
7. Detection; Luminescence; Viewlux plate reader
Keywords: caspase 3/7, apoptosis, Jurkat cell line, luminescence, NTPHTS, NTPHTS_NCGC, NIEHS, EPA, DSSTox, MLSMR, MLSCN, NIH Roadmap, qHTS, NCGC
Regarding `COCCOC(=O)c1ccccc1C(=O)OCCOC`, the caspase-3 activation was 0.0969%.

For the molecule `C=CCCCCCC`, the caspase-3 activation was -1.08%.

With `Cc1ccccc1C(=O)O`, the caspase-3 activation was -1.34%.

On to `CCCCCCCCC`, for which the caspase-3 activation was 0.991%.

For the molecule `COC(=O)CC#N`, the caspase-3 activation is 1.32%.

`Cc1ccc(C)c(N)c1`: the caspase-3 activation is 0.403%.

`CC(C)c1ccccc1`: the caspase-3 activation was -0.787%.

Take `CCC1CO1` (stereo not given): the caspase-3 activation was 1.29%.

For the molecule `CCC(O)C(C)(C)C` (stereo not given), the caspase-3 activation is 2.09%.

As to `O=C(Cl)c1c(Cl)cccc1Cl`, the caspase-3 activation was 2.4%.

On to `Clc1cc(Cl)cc(Cl)c1`, for which the caspase-3 activation was 0.897%.

For `NS(=O)(=O)O`, the caspase-3 activation is 0.859%.

In the case of `COc1ccc(N)c(C)c1`, the caspase-3 activation is 0.894%.

As to `O=[N+]([O-])c1cccc(Cl)c1`, the caspase-3 activation is -3.2%.

As for `c1ccc2c(c1)Oc1ccccc1S2`, the caspase-3 activation was -0.252%.

As for `O=C(O)c1ccc(C(=O)O)cc1`, the caspase-3 activation is 1.28%.

Regarding `CC(C)(C)OC=O`, the caspase-3 activation is -1.27%.

`CC(O)COC(C)(C)C` (stereo not given): the caspase-3 activation is 0.633%.

Consider `CC(=O)c1ccc([N+](=O)[O-])cc1`, for which the caspase-3 activation is 0.818%.

For `C=C(C)C(N)=O`, the caspase-3 activation is -0.182%.

`CC/C=C1/OC(=O)c2ccccc21`: the caspase-3 activation is -0.618%.

Take `C(=C/c1ccccc1)/c1ccccc1`: the caspase-3 activation is 0.745%.

As for `CC(=O)OC(C)=O`, the caspase-3 activation is -0.999%.

Turning to `O=[N+]([O-])c1ccc2nc[nH]c2c1`, the caspase-3 activation was 0.964%.

With `CC/C(C)=N/O`, the caspase-3 activation is -0.144%.

Consider `CCc1ccccc1O`, for which the caspase-3 activation is 0.741%.

As for `Cc1cccc(Br)c1`, the caspase-3 activation was -1.22%.

For the molecule `O=C1CCCCC1`, the caspase-3 activation was 1%.

On to `Cc1ccc(CO)cc1`, for which the caspase-3 activation was 2.2%.

As to `NC(N)=S`, the caspase-3 activation is 0.321%.

Turning to `C1CCOC1`, the caspase-3 activation was -0.19%.

In the case of `Cc1nc2ccc(Cl)cc2[nH]1`, the caspase-3 activation was 0.744%.

Regarding `O=C1C=CCCC1`, the caspase-3 activation is -0.0925%.

For `Nc1ccccc1[N+](=O)[O-]`, the caspase-3 activation was -0.598%.

Turning to `Cc1cccc(C(=O)O)c1[N+](=O)[O-]`, the caspase-3 activation was 0.0965%.

On to `CCC(C)(C)C`, for which the caspase-3 activation is -0.787%.

For `O=Cc1ccc(C(=O)O)cc1`, the caspase-3 activation is 0.522%.

In the case of `CCCCCCC(=O)O`, the caspase-3 activation was 0.927%.

In the case of `Oc1cccc(Nc2ccccc2)c1`, the caspase-3 activation is 2.02%.

For `CNC(=O)N(c1ccccc1)c1ccccc1`, the caspase-3 activation is 1.82%.
